# Experimental data reported in ChEMBL document CHEMBL3988442, “University of Dundee, Small-Polar-MMV Screening Library” (2021).
# Out of some 69,000 compounds screened, about 1,000 (1.4%) showed an effect of 50% or more. This excerpt belongs to a sample that is enriched for strong results.
# Tested on: Leishmania donovani
# Assay: Leishmania intramacrophage assay
# Assay type: functional, organism-based
# Design: scale not given: in the data most compounds retested in dose-response had high values
smiles,measurement,setting,value
O=C1CO[C@H]2CN(Cc3ccc(F)c(F)c3)C[C@H]2N1,Percent Effect,"30.3 µM, […]",13.71%
COc1cc2nc(NCc3scnc3C)nc(N)c2cc1OC,Percent Effect,"30.3 µM, […]",62.63%
CC(Nc1ncnc2c1CCNC2)c1ccc2c(c1)CCCC2 (stereo unspecified),Percent Effect,"30.3 µM, […]",82.26%
Cc1ccc(C(=O)N2CCC3(CCC(=O)N(CC(N)=O)C3)CC2)cc1,Percent Effect,"30.3 µM, […]",-8.473%
CCOc1ccc(C(C)Nc2ncnc3c2CCNC3)cc1OCC (stereo unspecified),Percent Effect,"30.3 µM, […]",19.33%
O=C(NC1CCOCC1)c1cccc(C2CCCNC2)c1 (stereo unspecified),Percent Effect,"30.3 µM, […]",-13.02%
Cc1nnc(CCNC2CCN(c3ncnc4c(C)csc34)CC2)s1,Percent Effect,"30 µM, 30.03 µM",49.19%
Cc1cc(Nc2ccccn2)nc(C2CCCN(CCO)C2)n1.O=CO (stereo unspecified),Percent Effect,"30.3 µM, […]",32.66%
O=C(CNC(=O)C1CCCC1)NCc1cnn(-c2ccc(F)cc2F)c1,Percent Effect,"30.3 µM, […]",-11%
Cn1ccnc1CN1CCC(F)(F)C2(CCN(c3cnccn3)C2)C1.O=C(O)C(F)(F)F (stereo unspecified),Percent Effect,"30.3 µM, […]",-10.04%
CNC(=O)[C@@]12CCO[C@@H]1CCN(S(=O)(=O)c1cccnc1)C2.O=C(O)C(F)(F)F,Percent Effect,"30 µM, 30.03 µM",-13.7%
CCS(=O)(=O)N1CCN(Cc2cccnc2)c2nc(C)ccc2C1.O=C(O)C(F)(F)F.O=C(O)C(F)(F)F,Percent Effect,"30.3 µM, […]",32.81%
CNC(=O)c1nc(CC(=O)Nc2cccc(C(F)(F)F)c2)no1,Percent Effect,"30.3 µM, […]",-13.79%
O=C(NC1CC1)C1CCc2nnc(-c3cccc(C(F)(F)F)c3)n21 (stereo unspecified),Percent Effect,"30.3 µM, […]",10.31%
O=C([C@@H]1CCCO1)N1CCOCC2(CCN(Cc3cccnc3)C2)C1 (stereo partly specified),Percent Effect,"30.3 µM, […]",28.44%
COc1ccc([C@@H]2C[C@H](NC(C)=O)C[C@H](CCc3ccccc3)O2)cn1,Percent Effect,"30.3 µM, […]",22.12%
CC(C)NC(=O)N1CCC(c2nnc3n2CCNC3)CC1,Percent Effect,"30.3 µM, […]",-10%
CCO[C@H]1CO[C@@]2(CCN(Cc3ccc4c(c3)OCO4)C2)C1.O=C(O)C(F)(F)F,Percent Effect,"30.3 µM, […]",9.141%
Cc1ccccc1OCC1CCCN(c2cc(N)nc(N)n2)C1 (stereo unspecified),Percent Effect,"30.3 µM, […]",98.85%
CCOC(=O)C1(Cc2ccccc2-c2ccccc2OC)CCNCC1.Cl,Percent Effect,"30.3 µM, […]",51.68%
CCCc1noc(C2CCN(S(=O)(=O)c3cccs3)CC2)n1,Percent Effect,"30.3 µM, […]",12.47%
COc1ccccc1N1CC(NC(=O)Cn2cc(C)nn2)CC1=O (stereo unspecified),Percent Effect,"30.3 µM, […]",4.572%
Cc1noc(C)c1CN(C)C(=O)CCn1c(=O)n(C)c2ccccc21,Percent Effect,"30.3 µM, […]",50.75%
Cc1nn(-c2ccccn2)c(C)c1[C@@H]1C=C[C@@H](NC(=O)NC(C)C)C1,Percent Effect,"30.3 µM, […]",10.96%
CCNC(=O)C1CCCN(c2ccc3ccc(F)cc3n2)C1 (stereo unspecified),Percent Effect,"30.3 µM, […]",4.617%
Cc1nn(CCC#N)c(C)c1[C@@H]1C=C[C@@H](NCc2ccc(F)cc2)C1,Percent Effect,"30.3 µM, […]",101.5%
Cc1cccc2c1N(C)C(=O)C21CC(=O)Nc2c1cnn2C(C)(C)C (stereo unspecified),Percent Effect,"30.3 µM, […]",-18.37%
COc1ccc(S(=O)(=O)NCc2cccnc2N(C)C)cc1F,Percent Effect,"30 µM, 30.03 µM",58.31%
COc1ccc(S(=O)(=O)NCc2cccnc2N(C)C)cc1,Percent Effect,30 µM,27.65%
CN(C)c1ncccc1CNS(=O)(=O)c1cc(F)cc(F)c1,Percent Effect,30 µM,13.05%
CCOC(=O)c1ccc(S(=O)(=O)NCc2cccnc2N(C)C)cc1,Percent Effect,30 µM,21.62%
CCOc1ccc(S(=O)(=O)NCc2cccnc2N(C)C)cc1,Percent Effect,"30 µM, 30.03 µM",61.25%
CN(C)c1ncccc1CNS(=O)(=O)c1ccc(F)c(F)c1,Percent Effect,30 µM,32.33%
CC(C)CCN(C)Cc1ccccc1-c1nc(C(C)C)cc(=O)[nH]1,Percent Effect,"30.3 µM, […]",41.3%
CNc1cc2c(nn1)CCN(C(=O)c1coc(Br)c1)C2,Percent Effect,30 µM,-2.691%
COCCC1(CO)CCCN(Cc2cc(C(F)(F)F)ccc2F)C1 (stereo unspecified),Percent Effect,"30.3 µM, […]",0.4261%
O=C(Nc1cccc(CN2CCC(CO)CC2)c1)c1cc(Cl)c[nH]1,Percent Effect,"30.3 µM, […]",28.48%
COCCNC(=O)Cn1cc2c(n1)c(C)nn2C,Percent Effect,"30.3 µM, […]",-28.68%
O=C(NCCSC1CCCC1)c1cc(C2CC2)on1,Percent Effect,"30.3 µM, […]",-5.763%
Cc1ccc2nc(C)cc(C(=O)NCc3csc(N(C)C)n3)c2c1,Percent Effect,"30.3 µM, […]",25.38%
COCCN(C)CC1CCCN1S(=O)(=O)Cc1ccccc1F (stereo unspecified),Percent Effect,"30.3 µM, […]",-13.31%
O=C(CCO)N1CCOC2(CCCN(C(=O)c3ccco3)C2)C1 (stereo unspecified),Percent Effect,"30 µM, 30.03 µM",-4.275%
O=C(c1ccco1)N1CCCC2(C1)CN(c1nncs1)CCO2 (stereo unspecified),Percent Effect,"30.3 µM, […]",54.73%
CC(=O)N1CCCC2(C1)CN(c1nncs1)CCO2.O=C(O)C(F)(F)F (stereo unspecified),Percent Effect,"30.3 µM, […]",42.05%
CO[C@@H]1CCN(S(=O)(=O)c2cccs2)[C@H]1Cc1cccnc1.O=C(O)C(F)(F)F,Percent Effect,"30.3 µM, […]",35.84%
Cc1cccc(C)c1OCC(=O)NS(=O)(=O)c1c(C)noc1C,Percent Effect,30 µM,12.57%
CC(C)S(=O)(=O)N1CCC(c2[nH]ncc2S(C)(=O)=O)C1 (stereo unspecified),Percent Effect,"30.3 µM, […]",-8.157%
COc1ccc(-c2ccccc2CN)c(OC)c1,Percent Effect,"30.3 µM, […]",18.4%
COc1ccc(-c2ccccc2CCN)c(OC)c1OC,Percent Effect,"30.3 µM, […]",95.35%
COc1ccc(-c2cc(CN)ccc2F)c(OC)c1OC,Percent Effect,"30.3 µM, […]",-7.273%
CC(C)N1CC[C@@H]2[C@H](COCC3CC3)CN(C)C(=O)[C@@H]2CC1.O=C(O)C(F)(F)F,Percent Effect,"30.3 µM, […]",9.802%
CS(=O)(=O)c1ccc(NC(=O)NCCC2=CCCCC2)cc1,Percent Effect,"30.3 µM, […]",16.41%
Cc1ccc(CNC(CN2CCN(C)CC2)c2ccccc2)cc1 (stereo unspecified),Percent Effect,"30 µM, 30.03 µM",94.58%
Cl.O=C(NCc1ccc(F)cc1)N1CCN(CC(O)C2CC2)CC1 (stereo unspecified),Percent Effect,"30.3 µM, […]",10.63%
Cc1ccc(CNC(c2ccccc2)c2nccn2C)cc1.Cl (stereo unspecified),Percent Effect,30 µM,-15.51%
O=C(NC(CN1CCCC1)c1ccccc1)c1c(O)cc(F)cc1F (stereo unspecified),Percent Effect,"30.3 µM, […]",5.752%
Cc1ccc(CNC(=O)CN2CCN(CC(O)C3CC3)CC2)cc1.Cl.Cl (stereo unspecified),Percent Effect,"30 µM, 30.03 µM",31.99%
CNS(=O)(=O)c1cccc(C(C)NCc2ccc(F)c(F)c2)c1 (stereo unspecified),Percent Effect,"30.3 µM, […]",11.11%
Cc1ccc(CNC(c2ccccc2)c2nccn2C)cc1C (stereo unspecified),Percent Effect,"30 µM, 30.03 µM",38.71%
COc1ccc(CNC(Cn2cncn2)c2ccccc2)cc1C (stereo unspecified),Percent Effect,"30.3 µM, […]",17.02%
Cn1cc(C(NCc2ccc(F)cc2)c2cccc(F)c2)cn1 (stereo unspecified),Percent Effect,"30.3 µM, […]",7.526%
O=C(O)C(F)(F)F.O=C1COC2(CCN(S(=O)(=O)C3CC3)CC2)CN1c1cccnc1,Percent Effect,"30.3 µM, […]",-7.696%
COc1ccc(C)nc1NC(=O)Cc1c(C)nn(C)c1C,Percent Effect,"30.3 µM, […]",1.753%
CC(C)NC(=O)c1ccc2nnc(C3CCN(S(C)(=O)=O)C3)n2c1 (stereo unspecified),Percent Effect,"30.3 µM, […]",33.79%
CC(Cn1cncn1)NC(=O)N1CC2(CCCC2)c2ccccc21 (stereo unspecified),Percent Effect,"30.3 µM, […]",3.028%
COc1ccc(C2CCCN2C(=O)NCCNc2ncccn2)cc1 (stereo unspecified),Percent Effect,"30 µM, 30.03 µM",9.2%
COc1ccc(C2CCCN2C(=O)NCCCn2cccn2)cc1 (stereo unspecified),Percent Effect,"30.3 µM, […]",9.048%
COc1ccc(C2CCCN2C(=O)NCCNc2ccccn2)cc1 (stereo unspecified),Percent Effect,"30.3 µM, […]",69.63%
CC(=O)c1cccc(-n2nc(C(C)=O)c(C(C)=O)c2C)c1,Percent Effect,"30.3 µM, […]",-0.2536%
COC[C@@]12CC[C@@H](N3CCOCC3)C[C@H]1CCN(c1ncccc1Cl)C2,Percent Effect,"30 µM, 30.03 µM",52.08%
COC[C@@]12CC[C@@H](N3CCOCC3)C[C@H]1CCN(c1ncccc1C)C2,Percent Effect,"30.3 µM, […]",25.83%
COC[C@@]12CC[C@@H](N3CCOCC3)C[C@H]1CCN(c1ncccc1F)C2,Percent Effect,"30.3 µM, […]",25.63%
CC(c1nccs1)N(C)C(=O)c1cc(CN(C)Cc2ccccc2)on1 (stereo unspecified),Percent Effect,"30.3 µM, […]",13.49%
Cc1cnn(CC2CCCN2C(=O)c2cc(Cl)ccc2F)c1 (stereo unspecified),Percent Effect,"30 µM, 30.03 µM",-5.128%
CN1CCC(N2Cc3nc(N)ncc3C2=O)CC1,Percent Effect,"30.3 µM, […]",54.63%
Nc1ncc2c(n1)CN(C1CCCC1)C2=O,Percent Effect,"30 µM, 30.03 µM",22.17%
CC1CCC(N2Cc3nc(N)ncc3C2=O)CC1 (stereo unspecified),Percent Effect,"30.3 µM, […]",-33.84%
CCC1=NN2C(=N)/C(=C\c3cccn3-c3ccc(Cl)cc3)C(=O)N=C2S1,Percent Effect,"30.3 µM, […]",-2.316%
CCN1C(=O)CC[C@@H]2[C@H]1CCN2S(=O)(=O)Cc1ccc(C)cc1,Percent Effect,"30.3 µM, […]",17.88%
Cl.Fc1cccc(F)c1Cn1c(C2CCCNC2)cc2cccnc21 (stereo unspecified),Percent Effect,"30.3 µM, […]",-15.48%
Cl.Fc1cccc(F)c1Cn1c(C2CCNCC2)cc2cccnc21,Percent Effect,"30.3 µM, […]",57.89%
Cl.Fc1ccccc1Cn1c(C2CCNCC2)cc2cccnc21,Percent Effect,"30.3 µM, […]",43.21%
Cc1nc(Nc2ncccn2)cc(C2CCN(CC(C)C)C2)n1 (stereo unspecified),Percent Effect,"30.3 µM, […]",2.022%
CN1CSC[C@H]1C(=O)N1CCN(Cc2cccc(F)c2)CC1,Percent Effect,"30.3 µM, […]",4.358%
CN(Cc1nnnn1C1CC1)CC1COc2ccccc2O1 (stereo unspecified),Percent Effect,"30.3 µM, […]",4.21%
COc1ccccc1OCCCN(C)c1cc(C)nc(N)n1,Percent Effect,"30.3 µM, […]",16.27%
Cc1csc(CN2CC(CO)Oc3ccccc32)n1 (stereo unspecified),Percent Effect,"30.3 µM, […]",-4.409%
CN(Cc1nc(CC2CC2)no1)CC1COc2ccccc2O1 (stereo unspecified),Percent Effect,"30.3 µM, […]",-8.353%
Cc1cc(N(C)CCCn2cccn2)nc(N)n1,Percent Effect,"30.3 µM, […]",27.03%
CN(CC1COc2ccccc2O1)C(=O)C1=NN(C)C(=O)CC1 (stereo unspecified),Percent Effect,"30.3 µM, […]",18.48%
CCN1CC(CN(C)c2cc(C)nc(N)n2)Oc2ccccc21 (stereo unspecified),Percent Effect,"30.3 µM, […]",84.12%
Cc1cc(N(C)CC2COc3ccccc3O2)nc(N)n1 (stereo unspecified),Percent Effect,"30.3 µM, […]",51.06%
Cc1cc(N(C)CC2COc3ccccc3O2)nc(C)n1 (stereo unspecified),Percent Effect,"30.3 µM, […]",59.02%
COc1ccccc1CNC(=O)N1CCCC(NS(C)(=O)=O)C1 (stereo unspecified),Percent Effect,"30 µM, 30.03 µM",-10.5%
Br.O=C(O)c1csc(NCCc2ccccc2)n1,Percent Effect,"30.3 µM, […]",-6.16%
CC(C)n1cnnc1CNC(=O)c1cnn(-c2ccccc2)c1,Percent Effect,"30.3 µM, […]",5.112%
Cc1nn(C)c(C)c1NC(=O)CN1CCOC(Cn2cccn2)C1 (stereo unspecified),Percent Effect,"30.3 µM, […]",7.584%
Cc1cc(NC(=O)CN2CCOC(CN(C)C)C2)n(C)n1 (stereo unspecified),Percent Effect,"30.3 µM, […]",9.756%
Cc1nn(C)c(C)c1NC(=O)CN1CCOC(CN(C)C)C1 (stereo unspecified),Percent Effect,"30.3 µM, […]",51.92%
CCC[C@@H]1CN(c2cncc(C(=O)N3CCOCC3)n2)C[C@H]1N(C)C,Percent Effect,"30.3 µM, […]",5.453%
FC(F)(F)CCc1ccnc(N2CCN(CCc3ccncc3)CC2)n1,Percent Effect,"30.3 µM, […]",-20.06%
NC(=O)c1cccc(CCNCc2cnc(-c3cccs3)s2)c1,Percent Effect,"30.3 µM, […]",8.667%
Cc1nn(C)c2ncnc(N3CCC(O)(CN4CCCC4)CC3)c12,Percent Effect,"30.3 µM, […]",8.338%
CC(=O)c1cn(CCC(=O)N[C@@H](CC(C)C)C(=O)O)c2ccccc12,Percent Effect,"30.3 µM, […]",32.27%
CC(=O)c1cn(CCC(=O)N[C@H](C(=O)O)C(C)C)c2ccccc12,Percent Effect,"30 µM, 30.03 µM",8.027%
CC[C@@H](C)[C@H](NC(=O)CCn1cc(C(C)=O)c2ccccc21)C(=O)O,Percent Effect,"30.3 µM, […]",56.09%
